From PubChem BioAssay (NCATS) come the findings set out here.

Results filed as inconclusive are left out. Activity calls are given as the source filed them. Unless noted, calls come from the whole dose curve.

A short description of assay [1]: qHTS for Inhibitors of the Functional Ribonucleoprotein Complex (vRNP) of Lassa (LASV) Arenavirus: LASV Primary Screen - GLuc reporter signal (AID 1347082; calls by dose curve; tested in HEK293 reporter line; note: nearly all actives have a fitted effect of over 60% in size; note: potency is the fitted concentration of half-maximal effect; for activity change, negative = inhibition: % is set by controls: 0 for no effect and ±100 for the full control effect).
Assay [2] in a line: qHTS for Inhibitors of the Functional Ribonucleoprotein Complex (vRNP) of Lassa (LASV) Arenavirus: Viability assay - alamar blue signal for LASV Primary Screen (AID 1347083; calls by dose curve; tested in HEK293 reporter line; note: nearly all actives have a fitted effect of over 80% in size; note: potency is the fitted concentration of half-maximal effect).
Assay [3] is described as follows: qHTS for Inhibitors of the Functional Ribonucleoprotein Complex (vRNP) of Lymphocytic Choriomeningitis Arenaviruses (LCMV): Viability assay - alamar blue signal for LCMV Primary Screen (AID 1347085; calls by dose curve; tested in HEK293 reporter line; note: nearly all actives have a fitted effect of over 80% in size; note: potency is the fitted concentration of half-maximal effect). A general note: In qHTS, concentration-response curves come from the screen itself.
Assay [4] concerns the target Nucleoprotein (Lymphocytic choriomeningitis virus (strain Armstrong)) (UniProt P09992). Nature of the assay: qHTS for Inhibitors of the Functional Ribonucleoprotein Complex (vRNP) of Lymphocytic Choriomeningitis Arenaviruses (LCMV): LCMV Primary Screen - GLuc reporter signal (AID 1347086). For activity change, negative = inhibition: % is set by controls: 0 for no effect and ±100 for the full control effect. Note: nearly all actives have a fitted effect of over 70% in size. Note: potency is the fitted concentration of half-maximal effect.
Assay [5] is described as follows: Primary qHTS to identify inhibitors of SARS-CoV-2 cell entry (AID 1645846). Note: nearly all actives have a fitted effect of over 45% in size. Note: potency is the fitted concentration of half-maximal effect. Conditions: activity change, negative = inhibition: at 57.1 µM (top of the series) unless noted. The gist of the method: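 Data are normalized to wells receiving SARS-CoV-2-S pseudoparticles and those given bald particles. Entry signal was luciferase luminescence in stable hACE2 Expi293F cells, 48 hr post-infection, after 1 hr compound pretreatment.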

Assay [6] can be described thus: qHTS profiling of the MIPE4 collection as inhibitors of Plasmodium falciparum (DD2) proliferation (AID 743345; call rule not given here). Conditions: P. falciparum Dd2 in erythrocytes, SYBR Green DNA, 72 h; at 28.5 µM (top of the series) unless noted. The gist of the method:
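Parasite DNA was quantified by SYBR Green I fluorescence (ex 485, em 535 nm) after overnight lysis in saponin/Triton buffer at room temperature. Cultures at 0.3% parasitemia and 2.5% hematocrit were first exposed to compound for 72 h at 37 C; signals were normalised to artemisinin (0.29 uM) and vehicle wells.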

Nucleoprotein (Lymphocytic choriomeningitis virus (strain Armstrong)), sequence (P09992 whole entry, looked up): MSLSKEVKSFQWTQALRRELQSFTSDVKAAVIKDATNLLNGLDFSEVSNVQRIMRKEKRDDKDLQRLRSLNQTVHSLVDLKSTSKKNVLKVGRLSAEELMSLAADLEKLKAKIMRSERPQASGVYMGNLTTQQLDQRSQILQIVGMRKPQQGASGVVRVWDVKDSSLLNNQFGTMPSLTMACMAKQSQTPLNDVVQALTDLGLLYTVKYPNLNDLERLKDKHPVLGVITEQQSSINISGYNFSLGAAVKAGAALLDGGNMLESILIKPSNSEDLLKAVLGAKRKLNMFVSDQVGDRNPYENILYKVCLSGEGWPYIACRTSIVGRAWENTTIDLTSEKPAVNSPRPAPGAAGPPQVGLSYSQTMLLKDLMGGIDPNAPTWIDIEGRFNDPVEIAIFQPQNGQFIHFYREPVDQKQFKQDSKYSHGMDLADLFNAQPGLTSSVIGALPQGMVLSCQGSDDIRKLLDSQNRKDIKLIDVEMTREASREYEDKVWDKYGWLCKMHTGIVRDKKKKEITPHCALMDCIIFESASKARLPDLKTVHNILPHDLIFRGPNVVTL

Take `Cc1ccc(C(=O)N(CCCN)[C@@H](c2oc3cc(Cl)ccc3c(=O)c2Cc2ccccc2)C(C)C)cc1`: the Potency entry in assay [1], in assay [2], in assay [3] and in assay [4] was “inactive” each time. Further, the activity change, negative = inhibition in assay [5] was -98.4%.
Turning to `CC(C)C[C@@H](N)[C@H](O)C(=O)N[C@H](C(=O)N[C@H](C(=O)N[C@@H](CC(=O)O)C(=O)O)C(C)C)C(C)C`, the Potency result in assay [1], in assay [2], in assay [3] and in assay [4] was “inactive” throughout. Further, the activity change, negative = inhibition in assay [5] was -14%.
Consider `Cc1ccc(CN2CCNCC2)cc1NC(=O)CNc1ccc(F)c(F)c1`, for which the Potency entry in assay [1], in assay [2], in assay [3], in assay [4] and in assay [5] was “inactive” in each case.
`C[C@H](NC(=O)Cc1cc(F)cc(F)c1)C(=O)N[C@H](C(=O)OC(C)(C)C)c1ccccc1`: the Potency entry in assay [1], in assay [2], in assay [3] and in assay [4] was “inactive” each time. Also, the activity change, negative = inhibition in assay [5] is -33%.
`O=S(=O)(O)CCSSCCS(=O)(=O)O`: the Potency entry in assay [1], in assay [2], in assay [3], in assay [4] and in assay [5] was “inactive” in each case.
As for `Cc1csc(-c2nnc(Nc3ccc(Oc4ncccc4-c4ccnc(N)n4)cc3)c3ccccc23)c1`, the Potency entry in assay [1] and in assay [4] was “inactive” each time. The Potency is 6850 nM (active) in assay [2], 19300 nM (active) in assay [3] and 15800 nM (active) in assay [5].
As for `C=CC(=O)N1CCc2ccc(-n3c(=O)ccc4cnc5ccc(-c6cnn(C)c6)cc5c43)cc21`, the Potency entry in assay [1], in assay [2], in assay [3] and in assay [4] was “inactive” in each case. The Potency in assay [5] is 3550 nM (active).
For `CC1(C)CC(=O)c2c(C(F)(F)F)nn(-c3ccc(C(N)=O)c(NC4CCC(O)CC4)c3)c2C1` (stereo unspecified), the Potency in assay [1] was 1090 nM (active); in assay [2] it was 611 nM (active); in assay [3], 769 nM (active); in assay [4], 273 nM (active). For the same compound, the activity change, negative = inhibition in assay [5] is -89.6%.
`CC[C@H](CC#N)OC(=O)N[C@@H](C)c1cccc(NC(=O)Nc2ccc(-c3cnco3)c(OC)c2)c1` displayed a parasite growth remaining, % of DMSO control (lower = more inhibition) in assay [6] of 66.9%. For the same compound, the Potency was 1530 nM (active) in assay [1], 769 nM (active) in assay [2], 968 nM (active) in assay [3] and 769 nM (active) in assay [4]. Besides, the activity change, negative = inhibition in assay [5] was -97.5%.
